From the supplement of paper PMC8007513
Counter-ions that a name gives are not always drawn. ± gives the standard error. The campaign covered roughly 1,300 compounds. About 130 (10%) showed an effect of 50% or more. What follows is part of a selection rich in strong results, with near analogues and random picks from the rest.

Tested on: Trichoderma virens ATCC 9645
Assay: growth yield (OD600) with compound + IPBC relative to untreated control; higher = less growth inhibition
Conditions: compound concentration: 100 uM, IPBC concentration: 200 ng/ml
Procedure, shortened: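 Trichoderma virens ATCC 9645 spores at 15,000 spores ml^−1 in potato dextrose broth were exposed in 96-well plates to library compounds at 100 μM final, with or without a biocide at 200 ng ml^−1. After growth at 30 °C, OD600 was read at 40 h and 72 h. Values are growth relative to the control without either agent, averaged over duplicate screens.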

| Structure (SMILES) | growth yield (40 h) [%] | growth yield (72 h) [%] |
| --- | --- | --- |
| Fc1ccc(C(c2ccc(F)cc2)N2CCN(C/C=C/c3ccccc3)CC2)cc1 [Flunarizine dihydrochloride] + CCCCNC(=O)OCC#CI [3-iodo-2-propynyl butylcarbamate (IPBC)] | 3.81 ± 0.32 | 3.78 ± 0.42 |
| CN1[C@@H]2C[C@@H](OC(=O)[C@H](CO)c3ccccc3)C[C@H]1[C@@H]1O[C@@H]12 [Scopolamine hydrochloride] + CCCCNC(=O)OCC#CI [3-iodo-2-propynyl butylcarbamate (IPBC)] | 94.4 ± 7.9 | 94.1 ± 3.5 |
| C[C@@H]1C[C@@H]([C@H](O)CC2CC(=O)NC(=O)C2)C(=O)[C@@H](C)C1 [Cycloheximide] + CCCCNC(=O)OCC#CI [3-iodo-2-propynyl butylcarbamate (IPBC)] | 34.3 ± 2.9 | 85.7 ± 3.2 |
| CN(C)CCCO[C@@H]1[C@H]2OC(C)(C)O[C@H]2O[C@@H]1[C@H](O)CO [Amiprilose hydrochloride] + CCCCNC(=O)OCC#CI [3-iodo-2-propynyl butylcarbamate (IPBC)] | 89.4 ± 4.9 | 93.3 ± 4.6 |
| C[C@H]1NC(=O)NC1=O [Methylhydantoin-5-(D)] + CCCCNC(=O)OCC#CI [3-iodo-2-propynyl butylcarbamate (IPBC)] | 97.4 ± 14 | 95.4 ± 8.4 |
| CN1CCN(C(c2ccccc2)c2ccccc2)CC1 [Cyclizine hydrochloride] + CCCCNC(=O)OCC#CI [3-iodo-2-propynyl butylcarbamate (IPBC)] | 82.6 ± 1.3 | 87.6 ± 2 |
| CC(C)NC[C@H](O)COc1ccc(CC(N)=O)cc1 [(S)-(-)-Atenolol] + CCCCNC(=O)OCC#CI [3-iodo-2-propynyl butylcarbamate (IPBC)] | 82.8 ± 1.8 | 88.2 ± 0.1 |
| CC(C)[C@H](N)C(=O)OCCOCn1cnc2c(=O)nc(N)[nH]c21 [Valacyclovir hydrochloride] + CCCCNC(=O)OCC#CI [3-iodo-2-propynyl butylcarbamate (IPBC)] | 86.7 ± 3.2 | 96.4 ± 2.6 |
| C(=C\c1ccccc1)/CN1CCN(C(c2ccccc2)c2ccccc2)CC1 [Cinnarizine] + CCCCNC(=O)OCC#CI [3-iodo-2-propynyl butylcarbamate (IPBC)] | 34.9 ± 5.1 | 93.1 ± 4 |
| COc1ccc(CN2CCN(C(c3ccc(F)cc3)c3ccc(F)cc3)CC2)c(OC)c1OC [Lomerizine hydrochloride] + CCCCNC(=O)OCC#CI [3-iodo-2-propynyl butylcarbamate (IPBC)] | 71.8 ± 5.7 | 97.4 ± 4.9 |
| C[C@]12CC[C@H]3C(=CCc4cc(O)ccc43)[C@@H]1CCC2=O [Equilin] + CCCCNC(=O)OCC#CI [3-iodo-2-propynyl butylcarbamate (IPBC)] | 82.4 ± 17 | 86.8 ± 9 |
| Cc1[nH]c(=O)c(C#N)cc1-c1ccncc1 [Milrinone] + CCCCNC(=O)OCC#CI [3-iodo-2-propynyl butylcarbamate (IPBC)] | 89.11 ± 0.48 | 92.9 ± 1.9 |
| OCCOCCN1CCN(C(c2ccccc2)c2ccc(Cl)cc2)CC1 (stereo not given) [Hydroxyzine dihydrochloride] + CCCCNC(=O)OCC#CI [3-iodo-2-propynyl butylcarbamate (IPBC)] | 76.08 ± 0.16 | 95.9 ± 2.5 |
| Cn1ccnc1S [Methimazole] + CCCCNC(=O)OCC#CI [3-iodo-2-propynyl butylcarbamate (IPBC)] | 120 ± 16 | 111 ± 12 |
| CN1C(=O)CCS(=O)(=O)C1c1ccc(Cl)cc1 (stereo not given) [Chlormezanone] + CCCCNC(=O)OCC#CI [3-iodo-2-propynyl butylcarbamate (IPBC)] | 86.7 ± 3.2 | 92.5 ± 1.7 |
| Nc1cc(-c2ccncc2)c[nH]c1=O [Amrinone] + CCCCNC(=O)OCC#CI [3-iodo-2-propynyl butylcarbamate (IPBC)] | 106 | 41.3 |
| CNCCC(Oc1ccc(C(F)(F)F)cc1)c1ccccc1 (stereo not given) [Fluoxetine hydrochloride] + CCCCNC(=O)OCC#CI [3-iodo-2-propynyl butylcarbamate (IPBC)] | 71.8 ± 4.8 | 96.9 ± 2.9 |
| CCCNC(C)C(=O)Nc1ccccc1C (stereo not given) [Prilocaine hydrochloride] + CCCCNC(=O)OCC#CI [3-iodo-2-propynyl butylcarbamate (IPBC)] | 86.4 | 95.54 ± 0.52 |
| Nc1nc(=S)c2ncn([C@@H]3O[C@H](CO)[C@@H](O)[C@H]3O)c2[nH]1 [Thioguanosine] + CCCCNC(=O)OCC#CI [3-iodo-2-propynyl butylcarbamate (IPBC)] | 46.1 ± 0.64 | 88.3 ± 2.3 |
| O=C(Nc1ccc([N+](=O)[O-])cc1Cl)c1cc(Cl)ccc1O [Niclosamide] + CCCCNC(=O)OCC#CI [3-iodo-2-propynyl butylcarbamate (IPBC)] | 83.7 ± 2.4 | 90.4 ± 2.5 |
| Nc1ncnc2c1ncn2[C@@H]1O[C@H](CO)[C@@H](O)[C@@H]1O [Vidarabine] + CCCCNC(=O)OCC#CI [3-iodo-2-propynyl butylcarbamate (IPBC)] | 121 ± 11 | 109 ± 7.3 |
| Cc1cnc(C(=O)O)c[n+]1[O-] [Acipimox] + CCCCNC(=O)OCC#CI [3-iodo-2-propynyl butylcarbamate (IPBC)] | 85.3 ± 0.48 | 90.72 ± 0.1 |
| O=C(O)COCCN1CCN(C(c2ccccc2)c2ccc(Cl)cc2)CC1 (stereo not given) [Cetirizine dihydrochloride] + CCCCNC(=O)OCC#CI [3-iodo-2-propynyl butylcarbamate (IPBC)] | 88.5 ± 6.8 | 93.8 ± 3.8 |
| Nc1nc(F)nc2c1ncn2[C@@H]1O[C@H](CO)[C@@H](O)[C@@H]1O [Fludarabine] + CCCCNC(=O)OCC#CI [3-iodo-2-propynyl butylcarbamate (IPBC)] | 85.3 ± 2.4 | 86.6 ± 1.1 |
| C=CC[N@@+]12CC[C@@]34c5ccccc5N5/C=C6/[C@H]7C[C@H]8[C@@]9(CC[N@@+]8(CC=C)C/C7=C/CO)c7ccccc7N(/C=C(/[C@@H](C[C@@H]31)/C(=C\CO)C2)[C@H]54)[C@@H]69 [Alcuronium chloride] + CCCCNC(=O)OCC#CI [3-iodo-2-propynyl butylcarbamate (IPBC)] | 6.83 ± 0.16 | 35.4 ± 3.4 |
